Here are results for ten compounds from PubChem BioAssay (NCI).

About 79,000 compounds went through this panel and 15% of them were active in at least one assay; those are over-represented in the sample as a whole. Values without a mark were called inactive. The source made the active and inactive calls. No stated cut-off is given here; in the data, active means growth inhibition above about 70%; inactive means the rest.

Experiment [1] is described as follows: NCI Yeast Anticancer Drug Screen. Data for the rad50 strain (AID 155).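 Further: 0% = growth of vehicle-only cultures of the same strain.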 The settings on record: S. cerevisiae rad50 strain growth inhibition, active compounds read high. Put shortly: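 Yeast carrying a defined DNA repair defect were exposed to test compounds, and growth was compared with vehicle-treated controls to give percent inhibition.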
Experiment [2] in a line: NCI Yeast Anticancer Drug Screen. Data for the mec2-1 strain (AID 157). The settings on record: S. cerevisiae mec2-1 strain, active compounds read high. In short, it runs like this: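 Vehicle-treated cultures served as reference for growth inhibition of compound-exposed mec2-1 yeast.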
Experiment [3] is described as follows: NCI Yeast Anticancer Drug Screen. Data for the sgs1 mgt1 strain (AID 161).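 Further: 0% = growth of cultures given vehicle only.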 The settings on record: S. cerevisiae sgs1 mgt1 strain, active compounds read high. In short, it runs like this: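 Read-out: growth inhibition vs vehicle controls. Cells: mutant yeast strain deficient in DNA damage repair.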
The nature of experiment [4]: NCI Yeast Anticancer Drug Screen. Data for the cln2 rad14 strain (AID 165).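 Further: 0% = growth equal to vehicle treated cultures.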 Particulars: S. cerevisiae cln2 rad14 strain, active compounds read high. Put shortly: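 Each compound was tested on cln2 rad14 yeast. Inhibition of growth was calculated against vehicle-exposed controls.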
Experiment [5] is described as follows: NCI Yeast Anticancer Drug Screen. Data for the bub3 strain (AID 167). Particulars: S. cerevisiae bub3 mutant strain, active compounds read high. Put shortly:
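Compounds were applied to a genetically altered yeast strain carrying a cell-cycle control defect. Growth inhibition was scored against vehicle-treated controls.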

Experiment [6] is described as follows: NCI Yeast Anticancer Drug Screen. Data for the mlh1 rad18 strain (AID 175). The settings on record: S. cerevisiae mlh1 rad18 strain growth inhibition, active compounds read high. In short, it runs like this:
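Vehicle-treated cultures served as the reference for growth inhibition in a yeast strain carrying DNA damage repair alterations exposed to each compound.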

Setting [7] is: at 5.0 µM (retest, dose inferred, filed as 0.5).
The mark [8] stands for this setting: at 50.0 µM (retest, dose inferred, filed as 5.0).

As to `O=C1C=CC(=O)N1c1cccc([N+](=O)[O-])c1`, the growth inhibition in experiment [1] (setting [7]) was 78% (active); in experiment [1] (setting [8]), 99% (active); in experiment [1] (at 50.0 µM), 99.6% (active); in experiment [2] (setting [7]) it was 95% (active); in experiment [2] (setting [8]) it was 100% (active); in experiment [2] (at 50.0 µM) it was 99.7% (active). Besides, the growth inhibition in experiment [3] (setting [7]) was 93% (active); in experiment [3] (setting [8]) it was 99% (active); in experiment [3] (at 50.0 µM) it was 99.5% (active); in experiment [4] (setting [7]) it was 84% (active); in experiment [4] (setting [8]), 99% (active); in experiment [4] (at 50.0 µM) it was 99.7% (active). Also, the growth inhibition was 99% (active) in experiment [5] (setting [7]); 99% (active) in experiment [5] (setting [8]); 99.3% (active) in experiment [5] (at 50.0 µM); 91% (active) in experiment [6] (setting [7]); 99% (active) in experiment [6] (setting [8]); 99.5% (active) in experiment [6] (at 50.0 µM).

With `Oc1[nH]c2ccccc2c1N=NC(=S)NCc1ccccn1`, the growth inhibition in experiment [1] (setting [7]) is 9%; in experiment [1] (setting [8]) it was 99% (active); in experiment [1] (at 50.0 µM) it was 77.4% (active); in experiment [2] (setting [7]), 2%; in experiment [2] (setting [8]), 99% (active); in experiment [2] (at 50.0 µM), 86.3% (active). The growth inhibition is 22% in experiment [3] (setting [7]); 98% (active) in experiment [3] (setting [8]); 90.9% (active) in experiment [3] (at 50.0 µM); 31% in experiment [4] (setting [7]); 99% (active) in experiment [4] (setting [8]); 90.5% (active) in experiment [4] (at 50.0 µM). Moreover, the growth inhibition in experiment [5] (setting [7]) was 3%; in experiment [5] (setting [8]), 99% (active); in experiment [5] (at 50.0 µM) it was 90.8% (active); in experiment [6] (setting [7]), 26%; in experiment [6] (setting [8]) it was 99% (active); in experiment [6] (at 50.0 µM), 91.8% (active).

Turning to `O=C(Cc1nc2ccc(Cl)cc2nc1CC(=O)c1ccccc1)c1ccccc1`, the growth inhibition in experiment [1] (setting [7]) is 10%; in experiment [1] (setting [8]) it was 96% (active); in experiment [1] (at 50.0 µM) it was 95.2% (active); in experiment [2] (setting [7]), 2%; in experiment [2] (setting [8]), 93% (active); in experiment [2] (at 50.0 µM), 85.5% (active). The growth inhibition is -2% in experiment [3] (setting [7]); 94% (active) in experiment [3] (setting [8]); 61.7% in experiment [3] (at 50.0 µM); -5% in experiment [4] (setting [7]); 92% (active) in experiment [4] (setting [8]); 67.3% in experiment [4] (at 50.0 µM). The growth inhibition is -1% in experiment [5] (setting [7]); 97% (active) in experiment [5] (setting [8]); 77.5% (active) in experiment [5] (at 50.0 µM); 7% in experiment [6] (setting [7]); 96% (active) in experiment [6] (setting [8]); 96.3% (active) in experiment [6] (at 50.0 µM).

Consider `COc1ccccc1NC(=O)CSC(N)=O`, for which the growth inhibition in experiment [1] (setting [7]) is 5%; in experiment [1] (setting [8]), 24%; in experiment [1] (at 50.0 µM), 71% (active); in experiment [2] (setting [7]), 4%; in experiment [2] (setting [8]), 42%; in experiment [2] (at 50.0 µM), 61.8%. For the same compound, the growth inhibition in experiment [3] (setting [7]) was 3%; in experiment [3] (setting [8]) it was 24%; in experiment [3] (at 50.0 µM), 92.5% (active); in experiment [4] (setting [7]), 5%; in experiment [4] (setting [8]), 7%; in experiment [4] (at 50.0 µM), 58%. The growth inhibition in experiment [5] (setting [7]) was 4%; in experiment [5] (setting [8]), 66%; in experiment [5] (at 50.0 µM), 88.2% (active); in experiment [6] (setting [7]), 2%; in experiment [6] (setting [8]), 21%; in experiment [6] (at 50.0 µM), 74% (active).

Regarding `Cc1ccc2ccc(C(Nc3ccccc3)c3ccncc3)c(O)c2n1` (stereo not given), the growth inhibition in experiment [1] (setting [7]) is -6%; in experiment [1] (setting [8]) it was 92% (active); in experiment [1] (at 50.0 µM), 90.8% (active); in experiment [2] (setting [7]), -2%; in experiment [2] (setting [8]), 95% (active); in experiment [2] (at 50.0 µM), 82.8% (active). The growth inhibition is 4% in experiment [3] (setting [7]); 87% (active) in experiment [3] (setting [8]); 43.5% in experiment [3] (at 50.0 µM); -6% in experiment [4] (setting [7]); 81% (active) in experiment [4] (setting [8]); 49.3% in experiment [4] (at 50.0 µM). The growth inhibition in experiment [5] (setting [7]) is -7%; in experiment [5] (setting [8]), 92% (active); in experiment [5] (at 50.0 µM) it was 81.1% (active); in experiment [6] (setting [7]), -5%; in experiment [6] (setting [8]), 92% (active); in experiment [6] (at 50.0 µM), 89% (active).

On to `O=C(O)/C(=C\c1cc(I)c(O)c(I)c1)c1ccc(I)cc1`, for which the growth inhibition in experiment [1] (setting [7]) is 3%; in experiment [1] (setting [8]), 39%; in experiment [1] (at 50.0 µM) it was 88.3% (active); in experiment [2] (setting [7]), 42%; in experiment [2] (setting [8]), 70% (active); in experiment [2] (at 50.0 µM) it was 80.6% (active). Also, the growth inhibition is 34% in experiment [3] (setting [7]); 75% (active) in experiment [3] (setting [8]); 91.8% (active) in experiment [3] (at 50.0 µM); 19% in experiment [4] (setting [7]); 70% (active) in experiment [4] (setting [8]); 82.7% (active) in experiment [4] (at 50.0 µM). Moreover, the growth inhibition in experiment [5] (setting [7]) is 3%; in experiment [5] (setting [8]), 59%; in experiment [5] (at 50.0 µM), 48%; in experiment [6] (setting [7]) it was 37%; in experiment [6] (setting [8]), 76% (active); in experiment [6] (at 50.0 µM), 80.8% (active).

For `Cc1c(Cl)ccc2c1NC(=O)C2(O)CC(=O)c1ccc(Cl)cc1` (stereo not given), the growth inhibition in experiment [1] (setting [7]) was 13%; in experiment [1] (setting [8]), 98% (active); in experiment [1] (at 50.0 µM) it was 99.2% (active); in experiment [2] (setting [7]), 14%; in experiment [2] (setting [8]) it was 99% (active); in experiment [2] (at 50.0 µM) it was 99% (active). In addition, the growth inhibition in experiment [3] (setting [7]) is 31%; in experiment [3] (setting [8]), 100% (active); in experiment [3] (at 50.0 µM) it was 99.2% (active); in experiment [4] (setting [7]) it was 31%; in experiment [4] (setting [8]) it was 98% (active); in experiment [4] (at 50.0 µM), 99.3% (active). Moreover, the growth inhibition in experiment [5] (setting [7]) was 14%; in experiment [5] (setting [8]) it was 99% (active); in experiment [5] (at 50.0 µM) it was 99.3% (active); in experiment [6] (setting [7]), 13%; in experiment [6] (setting [8]) it was 99% (active); in experiment [6] (at 50.0 µM), 99.2% (active).

On to `CC1(C)c2ccccc2Cc2cc3ccccc3nc21`, for which the growth inhibition is 0% in experiment [1] (setting [7]); 98% (active) in experiment [1] (setting [8]); 97.8% (active) in experiment [1] (at 50.0 µM); -4% in experiment [2] (setting [7]); 99% (active) in experiment [2] (setting [8]); 93% (active) in experiment [2] (at 50.0 µM). Besides, the growth inhibition in experiment [3] (setting [7]) was -5%; in experiment [3] (setting [8]) it was 97% (active); in experiment [3] (at 50.0 µM), 90.2% (active); in experiment [4] (setting [7]), 1%; in experiment [4] (setting [8]), 95% (active); in experiment [4] (at 50.0 µM) it was 25.2%. For the same compound, the growth inhibition in experiment [5] (setting [7]) is -3%; in experiment [5] (setting [8]), 98% (active); in experiment [5] (at 50.0 µM) it was 94% (active); in experiment [6] (setting [7]), -1%; in experiment [6] (setting [8]) it was 98% (active); in experiment [6] (at 50.0 µM), 83.2% (active).

As to `CSc1nc2c(c(=O)[nH]1)C1C=C(C)CCC1C(C)(C)C2` (stereo not given), the growth inhibition was -5% in experiment [1] (setting [7]); 97% (active) in experiment [1] (setting [8]); 52.1% in experiment [1] (at 50.0 µM); -5% in experiment [2] (setting [7]); 97% (active) in experiment [2] (setting [8]); 56.1% in experiment [2] (at 50.0 µM). Moreover, the growth inhibition was 0% in experiment [3] (setting [7]); 97% (active) in experiment [3] (setting [8]); 56% in experiment [3] (at 50.0 µM); -3% in experiment [4] (setting [7]); 96% (active) in experiment [4] (setting [8]); 69.2% in experiment [4] (at 50.0 µM). For the same compound, the growth inhibition was 10% in experiment [5] (setting [7]); 97% (active) in experiment [5] (setting [8]); 53.8% in experiment [5] (at 50.0 µM); -10% in experiment [6] (setting [7]); 97% (active) in experiment [6] (setting [8]); 51.6% in experiment [6] (at 50.0 µM).

Turning to `Cc1ccc(C(c2ccc(N(C)C)cc2)c2ccc(N(C)C)cc2)cc1`, the growth inhibition was 97% (active) in experiment [1] (setting [7]); 89% (active) in experiment [1] (setting [8]); 94.5% (active) in experiment [1] (at 50.0 µM); 99% (active) in experiment [2] (setting [7]); 92% (active) in experiment [2] (setting [8]); 94.7% (active) in experiment [2] (at 50.0 µM). Besides, the growth inhibition in experiment [3] (setting [7]) was 99% (active); in experiment [3] (setting [8]) it was 95% (active); in experiment [3] (at 50.0 µM), 93.8% (active); in experiment [4] (setting [7]), 78% (active); in experiment [4] (setting [8]), 69%; in experiment [4] (at 50.0 µM) it was 69%. Also, the growth inhibition in experiment [5] (setting [7]) is 98% (active); in experiment [5] (setting [8]) it was 92% (active); in experiment [5] (at 50.0 µM) it was 94.7% (active); in experiment [6] (setting [7]) it was 98% (active); in experiment [6] (setting [8]), 92% (active); in experiment [6] (at 50.0 µM), 92.7% (active).
